Assay results published in PubChem BioAssay AID449762 (Southern Research Specialized Biocontainment Screening …, 2010).
Hit rate of the full screen: of about 330,000 compounds, about 1,900 (0.58%) were called active. About 4% were inconclusive and are not listed. Not all results are given here. Results with a measured potency or affinity are listed apart. Unmarked numbers belong to inactive results. Cut-off read from the data, not from the text of the source: inconclusive = inhibition above about 70% without an active follow-up result; inactive = below that.

Test: M. tuberculosis growth inhibition, HTS (AID 449762);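 note: bacterial growth assessed after seven days of incubation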
Settings: M. tuberculosis H37Rv growth inhibition, 7H9 media; at 25 µM; hits give high values

Compared with `CCCn1c(N)cc(=O)n(CCC)c1=O`, `CCN(CC)c1ccc(NS(=O)(=O)c2cn(C)c(=O)n(C)c2=O)c(C)c1` is lower in inhibition: 8.69% for the first, -6.59% for the second.

First: Clc1ccccc1CN1CCN(c2ccccc2Cl)CC1
Second: O=C(CSc1nc(Nc2ccccc2)nc(N2CCOCC2)n1)Nc1ccccc1Cl
The inhibition of the first is higher: -2.43% for the first, -2.86% for the second.

Going from `c1coc(CNc2c3c(nc4ncnn24)CCCC3)c1` to `CN(C)CCCNc1c2c(nc3cc(-c4cccc(F)c4)nn13)CCC2`, the inhibition rises from -6.82% to 1.49%.

First: COc1cccc(-c2cc3nc4c(c(N5CCC6(CC5)OCCO6)n3n2)CCCC4)c1
Second: Clc1cccc(-c2cc3nc4c(c(N5CCOCC5)n3n2)CCCC4)c1
The inhibition of the first is lower: 12.8% for the first, 58.9% for the second.

Compared with `C(=NCCCN1CCOCC1)c1ccc2c(c1)OCO2`, `CC(C)CC1Nc2ccc(C(=O)NCCCN3CCOCC3)cc2NC1=O` (configuration not stated) is higher in inhibition: -12.4% for the first, 7.57% for the second.

Going from `COc1cc(NC(=O)C23CC4CC(C2)CC(n2nnc(C)n2)(C4)C3)c(OC)cc1Cl` to `COc1cc(OC)c(C(=O)NNC(=S)NC2CCCCC2)cc1OC`, the inhibition falls from 2.98% to -2.47%.

Compared with `CCC(C)(C)n1nnnc1C(c1cc2cc(OC)ccc2[nH]c1=O)N1CCc2ccccc21` (configuration not stated), `COc1cc2cc(C(c3nnnn3C3CCCC3)N3CCc4ccccc43)c(=O)[nH]c2cc1OC` (configuration not stated) is lower in inhibition: 64.6% for the first, 0.64% for the second.

Going from `COc1ccc(CN2CCCC(C(=O)c3ccc(Cl)cc3)C2)cc1Cn1cccn1` (configuration not stated) to `COc1ccc(CN2CCCC(C(=O)c3cccc(OC(C)C)c3)C2)cc1Cn1cccn1` (configuration not stated), the inhibition falls from -5.07% to -6.67%.

Compared with `CCCNC1=C(C)C(=O)C2=C(C1=O)C(COC(N)=O)[C@]1(OC)C3NC3CN21` (some centres not stated), `COC12C(COC(N)=O)C3=C(C(=O)C(C)=C(N)C3=O)N1CC1C2N1C` (configuration not stated) is higher in inhibition: -1.51% for the first, 100% for the second.

Going from `CC(=O)N1CCN(c2ccc(NC(=S)NC(=O)/C=C/c3ccccc3)cc2)CC1` to `CC(Nc1cc(N2CCN(C(=O)C(C)(C)C)CC2)ccc1[N+](=O)[O-])c1ccccc1` (configuration not stated), the inhibition rises from 1.44% to 6.58%.

First: Cn1c(/C=N/O)nc2ccccc21
Second: COC(=O)N/N=C/c1ccccc1Cl
The inhibition of the first is lower: -1.93% for the first, -1.15% for the second.

First: CCOC(=O)c1ccccc1N=Cc1c(O)c2ccccc2oc1=O
Second: COC(=O)c1cc(N=Cc2c(O)c3ccccc3oc2=O)cc(C(=O)OC)c1
The inhibition of the first is higher: 5.1% for the first, -16.3% for the second.

Going from `CCOC(=O)c1ccc(N=Cc2nc(-c3ccccc3)oc2OC(C)=O)cc1` to `COc1cc(C(=O)NCC(=O)Nc2c(C)cccc2C)ccc1OCc1ccccc1`, the inhibition falls from 39.2% to -1.77%.

First: COc1ccc(C(O)c2ncc(C(F)(F)F)cc2Cl)cc1 (configuration not stated)
Second: COc1ccc(C(CNC(=O)Nc2ccc(Cl)cc2)N2CCN(C)CC2)cc1 (configuration not stated)
The inhibition of the first is higher: 12.8% for the first, 6.3% for the second.

Going from `Cc1cc(C(=O)N/N=C2\CC(=O)CC(C)(C)C2)c2ccccc2n1` to `CC(=O)NNC(=O)c1cc2c3ccccc3n(C)c2s1`, the inhibition falls from 5.98% to -4.02%.

First: COCCn1c(NCc2ccc(C)cc2)nc2c1c(=O)[nH]c(=O)n2C
Second: COc1ccccc1OCCNC(=O)C1CC(=O)N(Cc2ccc(C)cc2)C1 (configuration not stated)
The inhibition of the first is higher: 2.2% for the first, -0.95% for the second.

Compared with `COc1cccc(NC(=O)C2CCCO2)c1` (configuration not stated), `COc1cccc(NC(=O)[C@@H]2CCCN2C(=O)C2CCN(S(=O)(=O)c3ccc(C)cc3)CC2)c1` is lower in inhibition: 0.33% for the first, -6.02% for the second.

First: N#Cc1c(-c2ccc(Cl)cc2)ccn2nc(CCC(=O)O)nc12
Second: CCc1nc2c(C#N)c(-c3ccc(Cl)cc3)ccn2n1
The inhibition of the first is higher: 0.53% for the first, -11.1% for the second.

Compared with `O=C(COC(=O)CNC(=O)c1cccc(OC(F)F)c1)NCc1ccc2c(c1)OCO2`, `O=C(COc1ccccc1Br)c1ccc2c(c1)OCO2` is lower in inhibition: 7.07% for the first, -8.06% for the second.

Going from `Cc1ccc(NC(=O)c2cccc(-n3cnnn3)c2)cc1Cl` to `O=C(NC(=S)Nc1ccc2oc(=O)ccc2c1)c1cccc(Cl)c1`, the inhibition rises from 4.03% to 5.43%.

Going from `CCN1CC(CN(C)Cc2nc(Cc3ccccc3)no2)CC1=O` (configuration not stated) to `CC(CCc1ccccc1)NC(=O)CN(C)Cc1ccc(F)cc1` (configuration not stated), the inhibition falls from 3.14% to 0.05%.

First: O=C1c2ccccc2S(=O)(=O)c2cc(C(=O)N3CCN(c4ccccc4)CC3)ccc21
Second: O=C1c2ccccc2S(=O)(=O)c2cc(C(=O)N3CCN(c4ccc(Cl)cn4)CC3)ccc21
The inhibition of the first is lower: 4.82% for the first, 14% for the second.

Going from `O=C(OCC(=O)N1CCCc2ccccc21)c1cccnc1Cl` to `O=C(NCc1ccccn1)C(=O)Nc1nc(-c2ccccc2)cs1`, the inhibition rises from 0.07% to 55.8%.

Going from `COC(=O)N/N=C/c1ccccc1` to `CN(C(=O)CO/N=C/c1ccc(Cl)cc1)c1ccccc1`, the inhibition rises from -2.71% to -0.18%.

Compared with `COc1ccc(NC(=O)CSc2ccccc2)cc1S(=O)(=O)N1CCOCC1`, `COc1ccc(Cl)cc1NC(=O)CSc1nc(Nc2ccccc2)nc(N2CCOCC2)n1` is lower in inhibition: 9.25% for the first, -3.97% for the second.

Compared with `CCCCc1nnc(NC(=O)c2ccc(N3CCCC3=O)cc2)s1`, `Cc1occc1C(=O)Nc1nnc(C(F)(F)F)s1` is lower in inhibition: 0.88% for the first, -11.4% for the second.

Compared with `Cc1cc(NCCO)nc(-n2nc(C)cc2C)n1`, `CCOc1ccc(Nc2cc(C)nc(N3CCOCC3)n2)cc1` is lower in inhibition: 1.56% for the first, -6.87% for the second.

First: C(#Cc1ccc2c(c1)COc1c3ccccc3nn1-2)c1ccccc1
Second: C#Cc1ccc2c(c1)COc1c3ccccc3nn1-2
The inhibition of the first is lower: -2.59% for the first, 26.7% for the second.

Compared with `CC(C)(C)Nc1nc(N2CCCC2)nc(N2CCCC2)n1`, `CCNc1nc(NC(C)(C)C)nc(N2CCCC2)n1` is higher in inhibition: 8.96% for the first, 12.8% for the second.

Compared with `C/C(=N\NC(=S)Nc1cccc(C)c1)c1cc2ccccc2o1`, `CC/C(=N\NC(=S)Nc1cccc(C)c1)c1ccccc1` is lower in inhibition: 67.2% for the first, 4.58% for the second.

Compared with `Cc1ccc2cc(C)c3nnc(SCC(=O)N4CCN(C(=O)c5ccco5)CC4)n3c2c1`, `CCCCC(CC)C(=O)N1CCN(C(=O)c2ccco2)CC1` (configuration not stated) is lower in inhibition: -3.44% for the first, -4.92% for the second.

Going from `Cc1csc(SCC(=O)NC(=O)NCc2ccccc2)n1` to `O=C(NCc1ccccc1)C(=O)Nc1nc(C23CC4CC(CC(C4)C2)C3)cs1`, the inhibition rises from -2.35% to 1.12%.

First: CC(C)(C)N=C1NC(=NC(C)(C)C)c2ccccc21
Second: CNC1=C(N(C(C)=O)c2ccc(Br)cc2)C(=O)c2ccccc2C1=O
The inhibition of the first is higher: 1.58% for the first, -2.3% for the second.

Going from `Cc1ccc(NC(=O)CCc2ccc(C)o2)cc1` to `Cc1cccc(NC(=O)CCc2ccc(C)o2)c1`, the inhibition falls from 23.4% to -15.4%.

Going from `CCOc1ccc(N(CC(=O)NC2CCCC2)C(=O)CCCC(=O)Nc2ccccn2)cc1` to `CCOc1ccc(CN2CCNC(=O)C2CC(=O)N(C)CC2CCOCC2)cc1` (configuration not stated), the inhibition rises from -1.21% to 5.35%.

Going from `CCc1cc(C(=O)NNC(=O)CCN2CCN(c3ccccc3)CC2)sc1C` to `CCc1cc(C(=O)NCC2CCCO2)sc1C` (configuration not stated), the inhibition rises from -4.59% to -1.92%.

First: CCCNC(=O)c1cc2c3ccccc3n(C)c2s1
Second: Cc1cccc(C(=O)NCCc2csc(C)n2)c1
The inhibition of the first is lower: -14.8% for the first, -0.44% for the second.

Going from `C/C(=N/NS(=O)(=O)c1ccc(Br)cc1)c1c[nH]c2ccccc12` to `CN(C)S(=O)(=O)c1ccc(C(=O)NNC(=O)C2COc3ccccc3O2)cc1` (configuration not stated), the inhibition rises from 2.63% to 2.93%.

Compared with `COc1ccc(C(=O)N2CCC(n3nccc3NC(=O)C3CC3)CC2)cc1F`, `Cc1ccc(S(=O)(=O)N(C)c2ccc(C(=O)N3CCC(C(N)=O)CC3)cc2)cc1` is lower in inhibition: 0.61% for the first, -5.27% for the second.

Going from `COc1cc(/C=C2/C(=N)N3N=C(CC(=O)N4CCOCC4)SC3=NC2=O)ccc1OCc1ccccc1F` to `COc1ccc(C(=O)NCc2nnc(SCC(=O)c3ccc(F)cc3)n2C)cc1OC`, the inhibition falls from 0.04% to -0.94%.

First: CCOC(=O)N1CCN(C(=S)NC(=O)c2cccc(OC)c2)CC1
Second: CCOc1cccc2cc(C(=O)Nc3cc(C)on3)c(=O)oc12
The inhibition of the first is lower: -0.27% for the first, 3.23% for the second.

First: CN(C)CCCN1C(=O)c2cccc3cccc(c23)C1=O
Second: O=C(O)CCCN1C(=O)c2cccc3cccc(c23)C1=O
The inhibition of the first is higher: -1.82% for the first, -5.41% for the second.

Compared with `O=C1/C(=C/Nc2cccc([N+](=O)[O-])c2)CCc2ccccc21`, `CC(=O)N(C1=C(N)C(=O)c2ccccc2C1=O)c1ccccc1` is lower in inhibition: 2.58% for the first, -1.88% for the second.

Compared with `O=C1CCCC/C1=C/Nc1ccc2c(c1)OCO2`, `CC1CCCCC12NC(=O)N(CC(=O)OCc1ccc(Br)cc1)C2=O` (configuration not stated) is lower in inhibition: 59.1% for the first, 5.76% for the second.

First: CCc1nc(Nc2ccccc2OC)c2oc3ccccc3c2n1
Second: CCOc1ccccc1C(=O)Nc1nccs1
The inhibition of the first is higher: 2.96% for the first, -0.35% for the second.

Going from `CN(CC(=O)NCCc1ccc(F)cc1)Cc1ccccc1` to `O=C(O)c1cc(N/N=C/c2ccc(OCc3ccccc3)cc2)ccc1Cl`, the inhibition falls from -0.22% to -0.4%.

Compared with `COc1ccc(C=NOCC(=O)OCC(=O)Nc2ccc(OC)cc2)cc1`, `COc1ccc(C)cc1NC(=O)C(NC(=O)c1cc(OC)c(OC)c(OC)c1)C(C)C` (configuration not stated) is lower in inhibition: 4.42% for the first, 0.19% for the second.

First: CC(C)Oc1ccc(/C(O)=C2/C(=O)C(=O)N(CCN(C)C)C2c2cccs2)cc1 (configuration not stated)
Second: CCCOc1ncnc2c1[nH]c1ccc(C)cc12
The inhibition of the first is lower: 4.08% for the first, 6.51% for the second.

`S=C(NC1CCCCCC1)NC1CCCC1` gave an inhibition of 1.4%.
